From PubChem BioAssay (NCATS) come the findings set out here.

A number with no mark means an inactive call. Calls follow the shape of the dose curve; as a rule, active = well fitted inhibition curve with a large enough effect; inconclusive = small, poorly fitted or top-dose-only effect; inactive = flat fitted curve, though single readings scatter. *1 amine or outer side, *2 acyl side, *3 side chain or, on linkers, in order; H or OH if unused. Where a SMILES comes first, the peptide text is derived from it. Bridges are numbered along the chain shown (N, C = ends). [ ]: non-standard residue; d: D form. The star is where a group is joined. ξ: configuration not given here. ξhTyr(3S-OH,4S-OH,3'-OSO3H) = NC(C(=O)O)[C@H](O)[C@@H](O)c1ccc(O)c(OS(=O)(=O)O)c1; Orn(4R-OH,5R-OH) = O=C([C@H](C[C@@H](O)[C@@H](O)N[*:3])N[*:1])[*:2]; X2 = CCCCCOc1ccc(-c2cc(-c3ccc(C(=O)*)cc3)no2)cc1; X3 = C[C@H]1CN([*:1])C(C(=O)[*:2])[C@H]1O; ξGln(3R-OH) = NC(=O)C[C@@H](O)C(N)C(=O)O; ξPro(4R-OH) = O=C(O)C1C[C@@H](O)CN1; ξThr(3R) = C[C@@H](O)C(N)C(=O)O

For this assay, the system named is Nanoluciferase (engineered Oplophorus gracilirostris luciferase). As to the kind of experiment: Primary Nanoluciferase (NLuc) qHTS assay for identification of artifact compounds. (AID 1845222).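 Also: NLuc secreted into diluted conditioned medium of S16 cells; 0% = DMSO and -100% = no enzyme.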 The conditions noted are these: NLuc-conditioned medium, Nano-Glo luminescence, 5 min; series mostly up to 54.1 µM; activity, negative = inhibition: at the top concentration. Summed up:
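qHTS format, against NLuc in S16 cell-conditioned medium. Nano-Glo substrate 1:100 was added after 15 min at room temperature. Luminescence was taken after a further 5 min.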
For the molecule `COC(O)(CC(C)C)C1Oc2cc(C)[nH]c(=O)c2O1` (stereo not given), the “activity, negative = inhibition” value is -1.14%.

Take `CC1(CO)CC(O)C2(C)CCC3(C)C(=CCC4C5(C=O)CCC(OC6OC(C(=O)O)C(O)C(O)C6OC6OC(C(=O)O)C(O)C(O)C6O)C(C)(C)C5CCC43C)C2C1` (stereo not given): the activity, negative = inhibition is -13.8% [at 11.6 µM].

As for `C=CC(C)(O)CC/C=C(\C)C1CC=C(C)C(=O)O1` (stereo not given), the “activity, negative = inhibition” value was -4.79%.

In the case of `CC1OC(OC2C(OC(=O)[C@]34CCC(C)(C)C[C@H]3C3=CCC5[C@@]6(C)CC[C@H](OC7OC(C(=O)O)C(O)C(O)C7O)C(C)(C)C6CC[C@@]5(C)[C@]3(C)CC4O)OC(CO)C2O)C(O)C(O)C1OC1OCC(O)C(O)C1O` (stereo not given in full), the activity, negative = inhibition is 0% [at 11.6 µM].

As to `CC(C/C=C/C(C)(C)O)C1CCC(C)(O)C(O)C1` (stereo not given), the “activity, negative = inhibition” value is -2.91%.

Regarding `CC1CCC2C(C)(C)[C@H](O)CC[C@]2(C)C12Cc1c(O)cc3c(c1O2)CN(C(CCC(=O)O)C(=O)O)C3=O` (stereo not given in full), the “activity, negative = inhibition” value is 0.609% [at 25.7 µM].

For the molecule `C=C1CC[C@@H]2C(C)(C)CCC[C@@]2(C)[C@@H]1CC/C(=C/C(=O)OC)COC(C)=O`, the “activity, negative = inhibition” value is 1.42%.

Consider `C/C=C/C=C/C1=C2C(=O)C3(C)C4C(C(=O)CC(O)/C=C/C)=C(O1)C1(C)C2C2(C)OC1(O)C4(C)OC23O` (stereo not given), for which the “activity, negative = inhibition” value was -5.65% [at 25.7 µM].

In the case of `CC1(CO)CCCC2(C)C1C(OC(=O)c1ccccc1)CC1C(=O)OCC12O` (stereo not given), the “activity, negative = inhibition” value is -1.09%.

With `C/C=C/C=C/C(O)=C1/C(=O)[C@]2(C)C(=O)[C@@](C)(O)[C@H]1[C@H]([C@@]1(C)OC(=O)C(C)=C1O)[C@H]2C(=O)CC/C=C/C`, the “activity, negative = inhibition” value was -1.2% [at 25.7 µM].

Regarding `CCc1nn(CCO)c(CC)c1Oc1cc(C#N)cc(C#N)c1`, the “activity, negative = inhibition” value is 1.69%.

For the molecule `CCC/C=C/C=C/C1CC(O)C(O)C(=O)C1CO` (stereo not given), the “activity, negative = inhibition” value is 2.76%.

In the case of `CC[C@@H]1[C@H]2CCCCN3C(=O)C[C@H]([C@@H]4[C@H]1OC(=O)[C@H]4C)[C@@H]23`, the “activity, negative = inhibition” value was -0.912%.

For the molecule `CC1(C(=O)O)CC[C@]2(C(=O)OC3OC(CO)C(O)C(O)C3O)CC[C@]3(C)C(=CCC4[C@@]5(C)CC[C@H](OC6OCC(O)C(O)C6OC6OC(CO)C(O)C(O)C6O)C(C)(C)C5CC[C@]43C)C2C1` (stereo not given in full), the activity, negative = inhibition was 1.15% [at 11.6 µM].

For `CCC(C)/C=C(C)/C=C/C(=O)C1CCC(O)C(C)(O)C1=O` (stereo not given), the “activity, negative = inhibition” value is -3.07%.

As for `CC1=C(C)C(=O)OC(C(C)C2C(O)CC3C4C5OC5C5(O)CC(OC6OC(CO)C(OC7OC(C)C(O)C(O)C7O)C(O)C6O)CC(O)C5(C)C4CCC32C)C1` (stereo not given), the “activity, negative = inhibition” value was 0.227% [at 25.7 µM].

Regarding `COc1cccc(CNc2ccc(S(=O)(=O)Nc3nc4ccccc4s3)cc2)c1O`, the “activity, negative = inhibition” value is -2.42%.

In the case of `C/C=C1/CC2C(=O)Nc3cc(O)c(OC)cc3C(=O)N2C1` (stereo not given), the “activity, negative = inhibition” value is -4.13%.

Turning to `COc1cc2c(cc1O)C(c1ccc(O)cc1)C(C)C(C)C2` (stereo not given), the “activity, negative = inhibition” value is -5.66%.

In the case of `Cc1nc2ccccc2c(-c2ccc3c4c(ccnc24)CCO3)c1[C@H](OC(C)(C)C)C(=O)O`, the “activity, negative = inhibition” value was -6.03%.

As to `O=C(O)CC/C=C\C[C@H]1CO[C@@H](c2ccccc2Cl)O[C@H]1c1ccccc1O`, the “activity, negative = inhibition” value is -9.82%.

Consider `CC1(C)C=Cc2c(ccc3c2[N+]([O-])=C2C3(O)CC34NC(=O)C5(CCCN5C3=O)CC4C2(C)C)O1` (stereo not given), for which the “activity, negative = inhibition” value is 0.394% [at 25.7 µM].

As for `CCCCCOc1ccc(-c2cc(-c3ccc(C(=O)N[C@H]4C[C@@H](O)[C@@H](O)NC(=O)C5[C@@H](O)[C@@H](C)CN5C(=O)C([C@H](O)CC(N)=O)NC(=O)C([C@H](O)[C@@H](O)c5ccc(O)c(OS(=O)(=O)O)c5)NC(=O)C5C[C@@H](O)CN5C(=O)C([C@@H](C)O)NC4=O)cc3)no2)cc1` (stereo partly drawn) (X2-[Orn(4R-OH,5R-OH)][ξThr(3R)][ξPro(4R-OH)][ξhTyr(3S-OH,4S-OH,3'-OSO3H)][ξGln(3R-OH)][X3]; lactam 1-C), the “activity, negative = inhibition” value is 1.14% [at 25.7 µM].

In the case of `CC(=O)O[C@@H]1C(O)C[C@@]2(C)C(CC[C@@H](C)C23Cc2c(O)cc4c(c2O3)CNC4=O)C1(C)C` (stereo not given in full), the “activity, negative = inhibition” value was -1.82% [at 25.7 µM].

As for `C=C1Cc2c(Cl)cc3[nH]c4c5c3c2[C@@]2(O)[C@@H]1C[C@@H]2C(C)(C)O[C@H]5C1CC[C@@]2(O)[C@@]35O[C@@H]3[C@H]3OC(C)(C)[C@H]3O[C@H]5CC[C@]2(C)[C@@]41C` (stereo not given in full), the “activity, negative = inhibition” value was -0.929% [at 25.7 µM].

On to `CCN1CCN(C(=O)N[C@@H](C(=O)N[C@@H]2C(=O)N3[C@@H]2SC(C)(C)[C@@H]3C(=O)O)c2ccccc2)C(=O)C1=O`, for which the “activity, negative = inhibition” value is 3.71%.

Turning to `C/C=C/C=C/C(O)=C1/C(=O)[C@]2(C)C3/C(=C(O)/C=C/C=C/C)C(=O)C4(C)C1[C@]1(C)O[C@@]4(O)[C@@]3(C)O[C@@]12O`, the “activity, negative = inhibition” value is -5.34% [at 25.7 µM].

As to `CC(=O)O[C@@H]1[C@H](O[C@@H]2OC[C@](O)(CO)[C@H]2O)[C@@H](O[C@@H]2O[C@@H](C)[C@H](O)[C@@H](O[C@@H]3O[C@H](CO)[C@@H](O)[C@H](O)[C@H]3O)[C@H]2O)[C@H](OC(=O)[C@]23CCC(C)(C)C[C@H]2C2=CCC4[C@@]5(C)C[C@H](O)[C@H](O[C@@H]6O[C@H](C(=O)O)[C@@H](O)[C@H](O)[C@H]6O)[C@@](C)(C(=O)O)C5CC[C@@]4(C)[C@]2(C)CC3)O[C@@H]1C` (stereo not given in full), the activity, negative = inhibition was 0% [at 11.6 µM].

Consider `CC1(C)CC[C@]2(C(=O)O[C@@H]3O[C@H](CO)[C@@H](O)[C@H](O)[C@H]3O)CC[C@]3(C)C(=CCC4[C@@]5(C)CC[C@H](O[C@@H]6O[C@H](C(=O)O)[C@@H](O)[C@H](O)[C@H]6OC6OC(CO)C(O)C(O)C6O)C(C)(C)C5CC[C@]43C)[C@@H]2C1` (stereo not given in full), for which the activity, negative = inhibition was 0.31% [at 11.6 µM].

In the case of `C/C(=C\CCC(C)CCO)C(=O)OC[C@H]1O[C@@H](O[C@@H]2OC=C(C(=O)O)[C@H]3CC[C@](C)(O)[C@@H]23)C(O)[C@@H](O)C1O` (stereo not given in full), the “activity, negative = inhibition” value is -2.2% [at 25.7 µM].

Take `C=CC(C)(O)CC/C=C(\C)C(=O)O[C@@H]1[C@@H](O)[C@H](OC(C)(C=C)CC/C=C(\C)C(=O)O)O[C@H](CO)[C@H]1OC(=O)/C(C)=C/CCC(C)(O)C=C` (stereo not given in full): the “activity, negative = inhibition” value is -1.04% [at 25.7 µM].

Take `CCCCOc1nc(N)c2c(n1)N(Cc1cccc(CN3CCCC3)c1)CC(=O)N2`: the “activity, negative = inhibition” value is 1.9%.

Turning to `CC1CC(=O)C2=C(O1)OC1(C)CCC3C(C)(C)C4OC4C(=O)C3(C)C1C2` (stereo not given), the “activity, negative = inhibition” value is 1.68%.

As to `C=CC(C)(CCC=C(C)C)O[C@@H]1O[C@H](CO)[C@@H](O)[C@H](O)[C@H]1O` (stereo not given in full), the “activity, negative = inhibition” value is 3.84%.

For the molecule `CC(C)/C=C1/NC(=O)C(C(C)C)n2c1nc1c(O)cccc1c2=O` (stereo not given), the “activity, negative = inhibition” value was -12.8%.

As to `CC(=O)OC1CC2(C)C(CCC(C)C23Cc2c(O)cc4c(c2O3)CNC4=O)C(C)(C)C1O` (stereo not given), the “activity, negative = inhibition” value was 0% [at 25.7 µM].

As for `COc1c2ccoc2nc2c(OC)c(O[C@@H]3O[C@@H](C)[C@H](O)[C@@H](O[C@@H]4O[C@H](CO)[C@@H](O)[C@H](O)[C@H]4O)[C@H]3OC(C)=O)ccc12`, the “activity, negative = inhibition” value was 4.1% [at 25.7 µM].

Regarding `CC1=C2C[C@@]3(C)[C@@H](CCC[C@@H]3C)C[C@@]2(O)OC1=O`, the “activity, negative = inhibition” value is 3.76%.

On to `CC(=O)NC(Cc1c[nH]c2ccccc(=O)c12)C(=O)O` (stereo not given), for which the “activity, negative = inhibition” value is -7.99%.

Turning to `COc1ccc(CCC(=O)c2c(O)cc(O[C@@H]3O[C@H](CO)[C@@H](O)[C@H](O)[C@H]3O[C@@H]3O[C@@H](C)[C@H](O)[C@@H](O)[C@H]3O)cc2O)cc1O`, the “activity, negative = inhibition” value was 0.836%.
